In the library only some 3.5% were active in any assay of this set; here they are far more common.
Pf apPOL inh = Pf-apPOL DNA polymerase inhibition; Recombinant Pf-apPOL, molecular beacon fluorescence, 1.5 h; inhibition, % at 10 µM; hit rate 0.25% among 210,000; AID 1794808
mHTT CaM bind = inhibitors of human mutant huntingtin-calmodulin interaction | AID 1671202 | AlphaScreen His-mHTT/GST-CaM binding, luminescence | hit rate 3.6% among 190,000 | inhibition, % at 15 µM | P42858;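 note: 0% = both proteins with DMSO and 100% = one protein alone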
* hit, by the source's call. Cut-off read from the data, not from the text of the source: active = inhibition above about 50%; inactive = the rest.

Results for Cc1ccc(C2CC(c3cccs3)=NN2C(=O)CN(C)C(=O)C2CCC2)cc1 (centres undefined) ?
Pf apPOL inh: -2; mHTT CaM bind: 51*

What do the screens show for `COc1ccc(-c2ccc3nc(C(=O)NCC(C)C)cn3c2)cc1`?
Pf apPOL inh: -7; mHTT CaM bind: 7

What do the screens show for `O=C(O)COCC(=O)Nc1ccccn1`?
Pf apPOL inh: -5

Results for COC(=O)C(C)Oc1ccc2cc(-c3ccc(OC)cc3)c(=O)oc2c1 (centres undefined) ?
Pf apPOL inh: -18; mHTT CaM bind: -15

Results for O=C(c1ccccc1)N1CCC(CCNS(=O)(=O)c2ccccc2)CC1 ?
Pf apPOL inh: 1; mHTT CaM bind: 50*

What do the screens show for `Cc1ccc(C(=O)N2CCC(c3nc(-c4ccncc4)n[nH]3)CC2)s1`?
Pf apPOL inh: 12; mHTT CaM bind: 12

How did Cc1cc(C)c(S(=O)(=O)NCCC2CCN(C(=O)NC3CCCCC3)CC2)c(C)c1 do in these assays?
Pf apPOL inh: -4; mHTT CaM bind: 8

Results for COc1cccc(OC)c1C(=O)N1CCCC1c1ccccc1C (centres undefined) ?
Pf apPOL inh: 2; mHTT CaM bind: 8

What do the screens show for `CC1(C)Cc2c(sc3nc(Nc4ccccc4)n(N)c(=O)c23)CO1`?
Pf apPOL inh: -6; mHTT CaM bind: 53*

What do the screens show for `Cc1ccc(C)c(NC(=O)Cc2nc(-c3ccccn3)n[nH]2)c1`?
Pf apPOL inh: -12; mHTT CaM bind: 99*

Results for COc1ccc(NC(=O)N2CCC3(CC2)Nc2cc(F)ccc2-n2cccc23)cc1OC ?
Pf apPOL inh: -2; mHTT CaM bind: 61*

What do the screens show for `CN(C)C(=O)NC(c1ccccc1)c1cc([N+](=O)[O-])c2cccnc2c1O` (centres undefined)?
Pf apPOL inh: -10; mHTT CaM bind: 100*

Results for O=C(NCCCOc1cccc2cccnc12)c1ccc2c(c1)OCO2 ?
Pf apPOL inh: -4; mHTT CaM bind: 7

How did COc1ccc2nc(SCC(=O)Nc3ccc(OC)c(OC)c3)[nH]c2c1 do in these assays?
Pf apPOL inh: 4; mHTT CaM bind: 2

What do the screens show for `CC1CCc2cc(F)ccc2N1C(=O)c1cc2cccnc2n(C)c1=O` (centres undefined)?
Pf apPOL inh: 0; mHTT CaM bind: -8

What do the screens show for `CC(C)C1C(=O)N(Cc2cn(CCC3OCCCO3)nn2)CCS(=O)(=O)N1Cc1ccc(-c2ccc(Cl)cc2)cc1` (centres undefined)?
Pf apPOL inh: -19; mHTT CaM bind: 44

How did CCCCSC1CC(=O)N(c2ccc(N3C(=O)CC(SCCCC)C3=O)cc2)C1=O (centres undefined) do in these assays?
Pf apPOL inh: -3; mHTT CaM bind: 15

What do the screens show for `CCN1c2cc(C)ccc2-n2cccc2C12CCN(C(=O)Cc1cccs1)CC2`?
Pf apPOL inh: -2; mHTT CaM bind: 98*

What do the screens show for `Cc1nc2c(C(=O)NCc3ccco3)cnn2c(C)c1Cc1cccc(Br)c1`?
Pf apPOL inh: -7; mHTT CaM bind: 51*

Results for O=C(Nc1ccc(F)cc1F)N1CCC(n2cnc3ccc(Cl)cc3c2=O)CC1 ?
Pf apPOL inh: 0; mHTT CaM bind: -5

How did COCCN1CCc2nc(SCc3ccc(C(C)(C)C)cc3)[nH]c(=O)c2C1 do in these assays?
Pf apPOL inh: -4; mHTT CaM bind: -2

How did COc1ccc(NC(=O)Nc2cc(C)ccn2)cc1 do in these assays?
Pf apPOL inh: -4; mHTT CaM bind: -3

Results for CCC(=O)N1CCc2ccccc2C1C(=O)NCc1ccc(F)cc1Cl (centres undefined) ?
Pf apPOL inh: 1; mHTT CaM bind: 11

Results for COc1ccccc1-c1cc(=O)c2cc(Br)ccc2o1 ?
Pf apPOL inh: -1; mHTT CaM bind: -4

Results for CCC(C)NC(=O)CSc1nc2n[nH]c(C)c2c(=N)n1-c1ccc(OC)cc1 (centres undefined) ?
Pf apPOL inh: -4; mHTT CaM bind: 48

What do the screens show for `O=C1CCc2c1[nH]c1ccc(C3CCCCC3)cc21`?
Pf apPOL inh: 4; mHTT CaM bind: 10

What do the screens show for `COc1cc(C(CCN2CCOCC2)c2c(OC)cc(OC)c3c2OC(=O)CC3c2ccc(N(C)C)cc2)cc(OC)c1OC` (centres undefined)?
Pf apPOL inh: -6; mHTT CaM bind: 74*

Results for CC(=O)N1CCN(CC(=O)N2N=C(c3ccc(F)cc3)CC2c2ccccc2)CC1 (centres undefined) ?
Pf apPOL inh: -1; mHTT CaM bind: 35

How did C=CCc1ccccc1OCC(O)CN1CCN(c2ccc(F)cc2)CC1 (centres undefined) do in these assays?
Pf apPOL inh: -13; mHTT CaM bind: 75*

How did Cc1ccc(N2CC(C(=O)Nc3ccc4c(c3)C(=O)N3CCCCC3CCO4)CC2=O)cc1 (centres undefined) do in these assays?
Pf apPOL inh: -3; mHTT CaM bind: 20

What do the screens show for `CCOC(=O)Oc1cc2oc(=O)sc2cc1Br`?
Pf apPOL inh: 7; mHTT CaM bind: 22

Results for Nc1ncnc2c1nc(N1CCOCC1)n2C1OC(CO)C(O)C1O (centres undefined) ?
Pf apPOL inh: -3; mHTT CaM bind: 1

How did COCCc1nnc(NC(=O)C(c2ccccc2)c2ccccc2)o1 do in these assays?
Pf apPOL inh: -7; mHTT CaM bind: 96*

How did CCCCNC(=O)c1ccc2c(c1)nc1n2CCCCC1 do in these assays?
Pf apPOL inh: 3; mHTT CaM bind: -4

Results for COc1cccc(NC(=O)C2CCCN(c3cnn(C)c(=O)c3)C2)c1 (centres undefined) ?
Pf apPOL inh: -2; mHTT CaM bind: 17

How did CN(C)S(=O)(=O)c1ccc(C(=O)N2Cc3nn(C(C)(C)C)c(-n4cccc4)c3C2)cc1 do in these assays?
Pf apPOL inh: -3; mHTT CaM bind: 54*

How did Cc1ccc(-c2cn3cc(C(=O)NCCN4CCN(C)CC4)ccc3n2)cc1 do in these assays?
Pf apPOL inh: 1; mHTT CaM bind: 8

What do the screens show for `CCn1c(C(=O)NCc2ccncc2)cc2cc(NC(C)=O)ccc21`?
Pf apPOL inh: -5; mHTT CaM bind: 8

How did Cc1ccc2n1CCN(C(=O)Nc1ccccc1C(F)(F)F)C2C(C)C (centres undefined) do in these assays?
Pf apPOL inh: -1; mHTT CaM bind: -1

How did CCOc1cc(C(=O)Nc2ccccc2C(N)=O)cc(OCC)c1OCC do in these assays?
Pf apPOL inh: -4; mHTT CaM bind: -1

How did COc1cccc(C2Oc3ccc(Cl)cc3C3CC(c4ccco4)=NN32)c1 (centres undefined) do in these assays?
Pf apPOL inh: -12; mHTT CaM bind: 47

Results for OCCCn1c(-c2ccccc2)csc1=Nc1ccccc1 ?
Pf apPOL inh: -1; mHTT CaM bind: 51*

What do the screens show for `CSc1nnc2c(n1)OC(/C=C/c1ccco1)Nc1ccc(Br)cc1-2` (centres undefined)?
Pf apPOL inh: -3; mHTT CaM bind: 92*

How did CC(=O)N1N=C(Cc2ccc(-c3ccccc3)cc2)OC12CCCC2 do in these assays?
Pf apPOL inh: 2; mHTT CaM bind: 2

Results for O=C(Nc1ccc2ncnc(N3CCCCC3)c2c1)c1cccc(F)c1 ?
Pf apPOL inh: -1; mHTT CaM bind: 1
